In PubChem BioAssay:
For some assays here: Results with a measured potency or affinity are listed apart. Activity calls are given as the source filed them. Unless noted, no rule for the calls is given here.

Legend:
[1] = antimalarial activity against Dd2 strain (AID 2302;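 active = growth inhibition above 50% at the single 2 µM test dose, taken to imply half-maximal potency below 2 µM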;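 also: 0% = DMSO untreated growth and 100% = chloroquine plus artemisinin killed control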); settings: P. falciparum Dd2 in RBCs, LDH growth readout, 72 h; at 2 µM; active compounds read high
[2] = human hepatoma cell viability loss – ATP luminescence, cytotoxicity control for P. falciparum antimalarial project, primary screen (AID 2303;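 active = inhibition above 50%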;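 also: 0% = DMSO wells and 100% = digitonin-killed cells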); settings: HepG2 viability, 24-48 h, at 10 µM, active compounds read high
[3] = molecular target: L-lactate dehydrogenase (Plasmodium falciparum (isolate CDC / Honduras)) (UniProt Q27743); assay: PfLDH activity inhibition – cell lysate, 3D7 strain, counter-screen for P. falciparum growth inhibition project (AID 2304);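 also: 0% = vehicle and 100% = reference inhibitor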; settings: P. falciparum 3D7 crude extract, LDH APAD/NBT absorbance; at 2 µM; active compounds read high
[4] = inhibition of 3D7 malaria parasite growth – strain 3D7 (AID 2306);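 also: 0% = DMSO wells and 100% = chloroquine plus artemisinin control wells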; settings: P. falciparum 3D7 erythrocytic growth, LDH absorbance, 72 h; at 2 µM; active compounds read high
[5] = molecular target: Calcium-dependent protein kinase 1 (Plasmodium falciparum (isolate 3D7)) (UniProt P62344); assay: PfCDPK1 kinase inhibitors, biochemical, TCAMS library (AID 1159585; cut-off not given, nearly all actives have IC50 up to about 0.98 µM;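 also: inhibitors leave more ATP so luminescence rises with inhibition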); settings: recombinant PfCDPK1, Kinase-Glo ATP depletion luminescence
[6] = molecular target: Plasmodium falciparum protein kinase 6 (PK6, PF3D7_1337100) (UniProt Q8IDW1); assay: PfPK6 kinase inhibitors, biochemical, TCAMS library (AID 1159586); settings: recombinant PfPK6, Kinase-Glo ATP depletion luminescence
[7] = molecular target: Protein kinase 7 (PK7), Plasmodium falciparum 3D7 (PF3D7_0213400) (UniProt Q7YTF7); assay: inhibition of Plasmodium PK7 catalytic activity – biochemical, TCAMS antimalarial set, Kinase-Glo luminescence (AID 1159587); settings: recombinant PfPK7, Kinase-Glo ATP depletion luminescence
[8] = molecular target: Calcium-dependent protein kinase 4 (Plasmodium falciparum (isolate 3D7)) (UniProt Q8IBS5); assay: PfCDPK4 kinase inhibitors, biochemical, TCAMS library (AID 1159588; cut-off not given, nearly all actives have IC50 up to about 0.91 µM); settings: recombinant PfCDPK4, Kinase-Glo ATP depletion luminescence
Chain of Calcium-dependent protein kinase 4 (Plasmodium falciparum (isolate 3D7)) (Q8IBS5 whole entry, looked up): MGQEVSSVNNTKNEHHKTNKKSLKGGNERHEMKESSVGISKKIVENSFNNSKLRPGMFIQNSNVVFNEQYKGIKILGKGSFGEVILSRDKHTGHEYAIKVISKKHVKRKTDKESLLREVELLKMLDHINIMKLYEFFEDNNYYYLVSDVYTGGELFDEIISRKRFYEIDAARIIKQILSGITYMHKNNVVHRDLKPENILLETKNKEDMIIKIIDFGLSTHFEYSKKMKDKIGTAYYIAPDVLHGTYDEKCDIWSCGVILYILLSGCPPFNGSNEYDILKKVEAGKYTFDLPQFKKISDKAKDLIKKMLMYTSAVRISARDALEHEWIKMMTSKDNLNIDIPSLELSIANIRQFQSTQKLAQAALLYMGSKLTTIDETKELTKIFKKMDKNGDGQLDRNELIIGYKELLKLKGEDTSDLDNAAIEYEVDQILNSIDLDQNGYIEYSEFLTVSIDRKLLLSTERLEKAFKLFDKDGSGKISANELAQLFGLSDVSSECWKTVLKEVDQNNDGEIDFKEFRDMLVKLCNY

Chain of Calcium-dependent protein kinase 1 (Plasmodium falciparum (isolate 3D7)) (P62344 whole entry, looked up): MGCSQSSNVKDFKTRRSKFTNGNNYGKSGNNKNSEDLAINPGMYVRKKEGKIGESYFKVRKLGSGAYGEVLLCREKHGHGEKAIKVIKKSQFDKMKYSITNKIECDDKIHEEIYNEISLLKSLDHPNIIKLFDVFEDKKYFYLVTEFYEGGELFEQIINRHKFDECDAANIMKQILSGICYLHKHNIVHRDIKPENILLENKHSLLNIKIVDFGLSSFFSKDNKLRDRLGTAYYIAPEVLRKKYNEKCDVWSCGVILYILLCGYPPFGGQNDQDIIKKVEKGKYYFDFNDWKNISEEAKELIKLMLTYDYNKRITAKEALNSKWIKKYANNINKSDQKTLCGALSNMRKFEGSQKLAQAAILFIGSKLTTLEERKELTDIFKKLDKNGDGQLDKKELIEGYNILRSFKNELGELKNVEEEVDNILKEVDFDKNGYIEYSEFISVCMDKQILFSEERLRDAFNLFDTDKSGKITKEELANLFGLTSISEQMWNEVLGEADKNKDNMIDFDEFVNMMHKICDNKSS
Chain of Protein kinase 7 (PK7), Plasmodium falciparum 3D7 (PF3D7_0213400) (Q7YTF7 1-343): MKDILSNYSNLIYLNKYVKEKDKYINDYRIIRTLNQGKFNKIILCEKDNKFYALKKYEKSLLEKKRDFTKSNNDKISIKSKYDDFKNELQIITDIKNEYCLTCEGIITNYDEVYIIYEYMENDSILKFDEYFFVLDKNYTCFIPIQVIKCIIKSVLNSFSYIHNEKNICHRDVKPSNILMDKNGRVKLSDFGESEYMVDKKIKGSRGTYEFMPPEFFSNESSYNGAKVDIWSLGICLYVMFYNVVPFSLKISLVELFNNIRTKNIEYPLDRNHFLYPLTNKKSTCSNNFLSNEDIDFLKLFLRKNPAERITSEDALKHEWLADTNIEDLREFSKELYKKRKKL
Chain of Plasmodium falciparum protein kinase 6 (PK6, PF3D7_1337100) (Q8IDW1 1-305): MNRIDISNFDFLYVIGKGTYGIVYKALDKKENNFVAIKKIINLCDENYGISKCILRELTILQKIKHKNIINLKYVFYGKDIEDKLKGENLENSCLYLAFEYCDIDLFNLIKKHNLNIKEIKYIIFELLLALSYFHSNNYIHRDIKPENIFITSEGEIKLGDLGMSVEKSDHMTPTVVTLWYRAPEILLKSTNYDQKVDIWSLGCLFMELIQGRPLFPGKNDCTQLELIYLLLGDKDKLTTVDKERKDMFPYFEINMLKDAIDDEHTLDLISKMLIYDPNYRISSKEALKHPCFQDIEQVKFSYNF
Chain of L-lactate dehydrogenase (Plasmodium falciparum (isolate CDC / Honduras)) (Q27743 whole entry, looked up): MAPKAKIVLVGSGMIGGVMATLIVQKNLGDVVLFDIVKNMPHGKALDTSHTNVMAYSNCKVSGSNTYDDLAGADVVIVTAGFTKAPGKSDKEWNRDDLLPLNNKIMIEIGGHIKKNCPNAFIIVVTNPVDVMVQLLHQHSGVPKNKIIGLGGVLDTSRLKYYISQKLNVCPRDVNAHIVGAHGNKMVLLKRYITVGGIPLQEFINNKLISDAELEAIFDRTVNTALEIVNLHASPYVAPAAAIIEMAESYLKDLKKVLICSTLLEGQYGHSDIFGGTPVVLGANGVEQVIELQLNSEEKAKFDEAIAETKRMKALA

OC(CNCc1ccccc1OCc1ccccc1)c1cccc(C(F)(F)F)c1 (stereo not given)
active: growth inhibition [1] 99% | growth inhibition [4] 99%
inactive: inhibition [2] 12% | inhibition [3] -2% | outcome [5] | outcome [6] | outcome [7] | outcome [8]

COc1ccc2c(NN=Cc3cccc(F)c3)cc(C)nc2c1
active: growth inhibition [1] 100% | growth inhibition [4] 101%
inactive: inhibition [2] 17% | inhibition [3] -4% | outcome [5] | outcome [6] | outcome [7] | outcome [8]

CCCCCCCC1CC(CC(=O)Nc2ccnc3ccc(OC)cc23)CN1C(=O)OC(C)(C)C (stereo not given)
active: growth inhibition [4] 100%
inactive: growth inhibition [1] 34% | inhibition [2] 1% | inhibition [3] 3% | outcome [5] | outcome [6] | outcome [7] | outcome [8]

COc1ccc(NC(=O)NC2CCN(CCCOc3cc(C)nc4ccccc34)CC2)cc1OC
inactive: growth inhibition [1] 9% | inhibition [2] 3% | inhibition [3] 2% | outcome [5] | outcome [6] | outcome [7] | outcome [8]
active: growth inhibition [4] 97%

CN1CCN(CCc2ccc3nc(-c4csc(Cc5cc(Cl)ccc5OCc5ccccc5)n4)[nH]c3c2)CC1
inactive: inhibition [2] 30% | inhibition [3] -1% | outcome [5] | outcome [6] | outcome [7] | outcome [8]
active: growth inhibition [1] 97% | growth inhibition [4] 101%

COc1ccc(CCC(C)N2C[C@@H](N)[C@H](c3cn(C)c4cnccc34)C2)cc1 (stereo not given in full)
inactive: growth inhibition [1] -4% | inhibition [2] 5% | inhibition [3] -1% | outcome [5] | outcome [6] | outcome [7] | outcome [8]
active: growth inhibition [4] 98%

Cc1cc(C(=O)Nc2ccc3c(c2)CCN3C2CCN(Cc3csc4ccccc34)C2)no1 (stereo not given)
active: growth inhibition [1] 96% | growth inhibition [4] 96%
inactive: inhibition [2] 1% | inhibition [3] 0% | outcome [5] | outcome [6] | outcome [7] | outcome [8]

CC1(C)N=C(N)N=C(N)N1OCCOc1cccc(C(F)(F)F)c1
inactive: inhibition [3] -2% | outcome [5] | outcome [6] | outcome [7] | outcome [8]
active: growth inhibition [1] 97% | inhibition [2] 67% | growth inhibition [4] 93%

Cc1ccccc1NC1=NC(=S)N(c2cccc(C(F)(F)F)c2)C12CCC(C(C)(C)C)CC2 (stereo not given)
inactive: growth inhibition [1] 25% | inhibition [2] 9% | inhibition [3] 5% | outcome [5] | outcome [6] | outcome [7] | outcome [8]
active: growth inhibition [4] 95%

CC1(C)N=C(N)N=C(N)N1OCc1cccc(C#N)c1
inactive: growth inhibition [1] 2% | inhibition [3] 5% | outcome [5] | outcome [6] | outcome [7] | outcome [8]
active: inhibition [2] 57% | growth inhibition [4] 94%

COc1cc(C2CCN(CCCCNC(=O)c3ccc(NC(=O)c4ccc(Cl)c(Cl)c4)cc3)CC2)ccc1OC(C)C
active: growth inhibition [1] 96% | growth inhibition [4] 101%
inactive: inhibition [2] 45% | inhibition [3] -5% | outcome [5] | outcome [6] | outcome [7] | outcome [8]

FC(F)(F)c1ccc2nc(-c3ccc(-c4cccc(CNCc5cnn(-c6ccccc6)n5)c4)s3)[nH]c2c1
active: growth inhibition [1] 91% | growth inhibition [4] 101%
inactive: inhibition [2] 38% | inhibition [3] -2% | outcome [5] | outcome [6] | outcome [7] | outcome [8]

CNC(=O)c1cnc(Nc2ccc(N3CCN(C)CC3)cc2)nc1Nc1cccc(OC(C)C)c1
active: growth inhibition [1] 102% | growth inhibition [4] 100%
inactive: inhibition [2] 16% | inhibition [3] 4% | outcome [5] | outcome [6] | outcome [7] | outcome [8]

CS(=O)(=O)N1CC2(CCN(CCC(NC(=O)NCc3ccccc3Cl)c3ccc(Cl)c(Cl)c3)CC2)c2ccccc21 (stereo not given)
inactive: inhibition [2] 12% | inhibition [3] -7% | outcome [5] | outcome [6] | outcome [7] | outcome [8]
active: growth inhibition [1] 98% | growth inhibition [4] 85%

O=C(Cn1c(CCc2cccc(F)c2F)nc(=O)c2cccnc21)N(Cc1ccc(-c2ccc(C(F)(F)F)cc2)cc1)C1CCN(C2CCOCC2)CC1
inactive: inhibition [3] 1% | outcome [5] | outcome [6] | outcome [7] | outcome [8]
active: growth inhibition [1] 67% | inhibition [2] 100% | growth inhibition [4] 94%

C=CCN(C(=O)c1ccc(Cl)c([N+](=O)[O-])c1)c1nc(-c2ccccc2)cs1
inactive: inhibition [2] -13% | inhibition [3] -6% | outcome [5] | outcome [6] | outcome [7] | outcome [8]
active: growth inhibition [1] 99% | growth inhibition [4] 100%

CN1CCC(Oc2ccc(NC(=O)c3ccc4c(=O)n(Cc5ccccc5)cnc4c3)cc2Cl)CC1
inactive: growth inhibition [1] 20% | inhibition [2] 23% | inhibition [3] 0% | outcome [5] | outcome [6] | outcome [7] | outcome [8]
active: growth inhibition [4] 95%

CN(CCO)Cc1cccc(-c2ccc(NC(=O)c3cccc(C#N)c3)cc2)c1
inactive: inhibition [2] 23% | inhibition [3] 9% | outcome [5] | outcome [6] | outcome [7] | outcome [8]
active: growth inhibition [1] 57% | growth inhibition [4] 97%

O=C(NC(Cc1ccccc1)C(=O)O)c1cc(=O)c2ccccc2o1 (stereo not given)
active: inhibition [2] 53% | growth inhibition [4] 99%
inactive: growth inhibition [1] 10% | inhibition [3] -6% | outcome [5] | outcome [6] | outcome [7] | outcome [8]

CN1CCN(c2cccc(Nc3nccc(NCC(O)c4ccccc4)n3)c2)CC1 (stereo not given)
active: growth inhibition [4] 101%
inactive: growth inhibition [1] 4% | inhibition [2] 30% | inhibition [3] -2% | outcome [5] | outcome [6] | outcome [7] | outcome [8]

NC(=O)CNC(=O)CCCN=C(N)N
active: growth inhibition [4] 101%
inactive: growth inhibition [1] -2% | inhibition [2] 20% | inhibition [3] 5% | outcome [5] | outcome [6] | outcome [7] | outcome [8]

CC(C)NCc1cccc(-c2cccc(-c3nc4ccccc4[nH]3)c2)c1
inactive: growth inhibition [1] 22% | inhibition [2] 11% | inhibition [3] -2% | outcome [5] | outcome [6] | outcome [7] | outcome [8]
active: growth inhibition [4] 100%

CC1CCc2c(C(=O)N3CCc4ccccc4C3)csc2C1 (stereo not given)
inactive: inhibition [2] 9% | inhibition [3] -3% | outcome [5] | outcome [6] | outcome [7] | outcome [8]
active: growth inhibition [1] 75% | growth inhibition [4] 99%

CCC(C)(C)c1ccc(OCC(O)CN2CCCCC2)c(C(C)(C)CC)c1 (stereo not given)
inactive: growth inhibition [1] 26% | inhibition [2] 14% | inhibition [3] -9% | outcome [5] | outcome [6] | outcome [7] | outcome [8]
active: growth inhibition [4] 91%

COc1ccc(NC(=O)[C@H](Cc2ccccc2)Nc2cc(C)nc(NCCc3ccccn3)n2)cc1
active: growth inhibition [4] 99%
inactive: growth inhibition [1] 39% | inhibition [2] -7% | inhibition [3] -3% | outcome [5] | outcome [6] | outcome [7] | outcome [8]

COc1ccc2ncc(F)c(CCN3C[C@@H]4CCC[C@]4(CNCc4ccc5c(n4)NC(=O)CS5)C3)c2n1
active: growth inhibition [4] 87%
inactive: growth inhibition [1] 28% | inhibition [2] 18% | inhibition [3] 2% | outcome [5] | outcome [6] | outcome [7] | outcome [8]

CCc1ccc(-n2c(NC(=O)c3ccccc3)nc3ccc(S(=O)(=O)NC(C)C(C)C)cc32)cc1 (stereo not given)
active: growth inhibition [4] 88%
inactive: growth inhibition [1] -4% | inhibition [2] 48% | inhibition [3] 0% | outcome [5] | outcome [6] | outcome [7] | outcome [8]

COc1ccc2c(NN=CC=Cc3ccccc3)cc(C)nc2c1
active: growth inhibition [1] 56% | growth inhibition [4] 99%
inactive: inhibition [2] 18% | inhibition [3] 2% | outcome [5] | outcome [6] | outcome [7] | outcome [8]

Clc1ccc(OC2CCC(Cn3ccnc3)(c3ccc(Cl)cc3Cl)CC2)c(Cl)c1 (stereo not given)
active: growth inhibition [1] 86% | growth inhibition [4] 98%
inactive: inhibition [2] 4% | inhibition [3] -4% | outcome [5] | outcome [6] | outcome [7] | outcome [8]

CC1(C)N=C(N)N=C(N)N1OCc1cc(Cl)c(Cl)cc1CON1C(N)=NC(N)=NC1(C)C
inactive: inhibition [2] 36% | inhibition [3] 4% | outcome [5] | outcome [6] | outcome [7] | outcome [8]
active: growth inhibition [1] 100% | growth inhibition [4] 98%

O=C(C=Cc1ccc(Cl)c(Cl)c1)NCCCCCN1CCC(CCNS(=O)(=O)c2ccc(Br)cc2)CC1
active: inhibition [2] 58% | growth inhibition [4] 91%
inactive: growth inhibition [1] -1% | inhibition [3] 5% | outcome [5] | outcome [6] | outcome [7] | outcome [8]

CCOC(=O)C(=CNc1ccc(Cc2cnc(N)nc2N)cc1CC)C(=O)OCC
active: growth inhibition [4] 87%
inactive: growth inhibition [1] 7% | inhibition [2] 47% | inhibition [3] 1% | outcome [5] | outcome [6] | outcome [7] | outcome [8]

O=C(Nc1ccccc1Br)c1cn(-c2ccccc2)nc1-c1cccc([N+](=O)[O-])c1
active: growth inhibition [4] 92%
inactive: growth inhibition [1] 36% | inhibition [2] 7% | inhibition [3] -5% | outcome [5] | outcome [6] | outcome [7] | outcome [8]

Cc1nc2ccccn2c1C1(O)C(=O)Nc2c(Cl)cc(Cl)cc21 (stereo not given)
inactive: inhibition [2] -11% | inhibition [3] -3% | outcome [5] | outcome [6] | outcome [7] | outcome [8]
active: growth inhibition [1] 62% | growth inhibition [4] 95%

O=C(N[C@@H](CC1CCCCC1)C(=O)NC1CCCc2ccccc21)c1ccc(O)c(-c2cccc(C(F)(F)F)c2)c1 (stereo not given in full)
active: growth inhibition [1] 99% | growth inhibition [4] 100%
inactive: inhibition [2] -4% | inhibition [3] 5% | outcome [5] | outcome [6] | outcome [7] | outcome [8]

CC(C)(C)Nc1cc(C(=O)N[C@@H](Cc2ccccc2)[C@H](O)CNC2CCOCC2)cc(N2CCCCS2(=O)=O)c1
active: growth inhibition [1] 98% | growth inhibition [4] 99%
inactive: inhibition [2] -5% | inhibition [3] -1% | outcome [5] | outcome [6] | outcome [7] | outcome [8]

Cc1cc(N(C)C)nc(Nc2ccc(NC(=O)Nc3ccccc3)cc2)n1
inactive: inhibition [2] 10% | inhibition [3] -2% | outcome [5] | outcome [6] | outcome [7] | outcome [8]
active: growth inhibition [1] 100% | growth inhibition [4] 101%

COc1cc(Cc2cnc(N)nc2N)cc(OCCn2ccccc2=O)c1OC
active: growth inhibition [4] 97%
inactive: growth inhibition [1] -3% | inhibition [2] 4% | inhibition [3] 2% | outcome [5] | outcome [6] | outcome [7] | outcome [8]

NC1CCN(c2nc(NCCCc3ccc(O)cc3)nc(NCc3cccc4ccccc34)n2)CC1
active: growth inhibition [4] 102%
inactive: growth inhibition [1] 2% | inhibition [2] 12% | inhibition [3] 6% | outcome [5] | outcome [6] | outcome [7] | outcome [8]

CCNc1cc(C(=O)N[C@@H](Cc2ccccc2Cl)[C@H](O)CNC2CCCCC2)cc(N2CCCCS2(=O)=O)c1
active: growth inhibition [1] 97% | growth inhibition [4] 99%
inactive: inhibition [2] 6% | inhibition [3] 0% | outcome [5] | outcome [6] | outcome [7] | outcome [8]
